# From article PMC5540273 (PLoS ONE, 2017)
# Test system: T1, MEK5
# T1 construct: gene MAP2K5
# 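Also: kd values determined as follow-up on hits from a single-replicate KINOMEscan panel screen.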
row,SMILES,Kd [µM]
1,CS(=O)(=O)Cc1ccc(Nc2nccc(-c3c(-c4cccc(NC(=O)C5CCCCC5)c4)nn4ncccc34)n2)cc1 [GSK350559],0.035
2,CS(=O)(=O)CCNCc1nc(-c2ccc3ncnc(Nc4ccc(OCc5ccccc5)c(Cl)c4)c3c2)cs1.Cl [GW582764],0.7
3,COc1cc2ncnc(Nc3cccc(Br)c3)c2cc1OC.Cl [GI230329],0.7
4,Cn1cncc1-c1cc2c(Nc3ccc(OCc4ccccc4)cc3)ncnc2cn1 [GW281179],0.14
5,Nc1ncnc2occ(-c3ccc4c(c3)CCN4C(=O)Cc3cc(F)ccc3F)c12 [GSK2645446],0.75
6,COC(=O)C(NC(=O)NC1CCN(c2ccnc(Nc3ccc(F)cc3)n2)C1)c1ccccc1 (stereo not drawn) [GSK1379712],0.27
7,CS(=O)(=O)CCNCc1nc(-c2ccc3ncnc(Nc4ccc5c(cnn5Cc5ccccc5)c4)c3c2)cs1.Cl.Cl [GW569716],0.043

# Test system: T2, MLCK
# T2 construct: gene MYLK3
row,SMILES,Kd [µM]
1,CS(=O)(=O)CCNCc1nc(-c2ccc3ncnc(Nc4ccc(OCc5ccccc5)c(Cl)c4)c3c2)cs1.Cl [GW582764],> 10
2,O=C(Nc1n[nH]c2nc(-c3cccs3)c(Br)cc12)C1CCCC1 [SB-743341],0.29
3,O=C(Nc1n[nH]c2nc(-c3cccs3)c(Br)cc12)C1CC1 [SB-735297],0.18

# Test system: MYLK2
row,SMILES,Kd [µM]
1,O=C(Nc1n[nH]c2cc(-c3ccsc3)ccc12)C1CC1 [SB-732932],0.041
2,Nc1cccc(-c2ccc3c(N)n[nH]c3c2)n1 [GSK2192730],0.18
3,O=C(Nc1n[nH]c2nc(-c3cccs3)c(Br)cc12)C1CCCC1 [SB-743341],0.026
4,O=C(Nc1n[nH]c2nc(-c3cccs3)c(Br)cc12)C1CC1 [SB-735297],0.0084
5,O=C(Nc1n[nH]c2nc(-c3ccco3)c(Br)cc12)C1CCN(Cc2ccccc2)C1.O=C(O)[C@H](O)[C@@H](O)C(=O)O (stereo not drawn) [SB-742034],0.46
